Only some compounds are listed: those with a hit (about 4.6% of all), similar ones and a draw of the others.
tim10-1 inh: tim10-1 yeast growth inhibition; S. cerevisiae tim10-1 ts strain growth, BacTiter-Glo, 24 h; inhibition, % at 20 µM; 2.2% of 330,000 active;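 active = inhibition of at least 40%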;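 also: mutant grown at 25 °C; 0% = DMSO wells with yeast and 100% = wells holding no yeast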
TIM10 inh: TIM10 yeast growth inhibition; 1.4% of 330,000 active; inhibition, % at 10 µM; S. cerevisiae TIM10 strain growth, BacTiter-Glo luminescence, 24 h; AID 463195;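 active = inhibition of 40% or more at the single tested concentration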;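 also: wild-type TIM10 isogenic control strain grown at permissive 25 °C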
NALP3 yeast inh: inhibitors of NALP3 inflammasome in yeast; inhibition, % at 10 µM; 0.39% of 330,000 active; Yeast reconstituted NLRP3/ASC/caspase-1, beta-gal luminescence, 24 h;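 active = inhibition of 50% or more; inactive = inhibition below 50%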;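 also: plate controls were induced DMSO wells for no effect and uninduced yeast grown without galactose for full effect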
tim23-1 inh: growth inhibitors of tim23-1 mutant yeast; 1.3% of 330,000 active; inhibition, % at 20 µM; S. cerevisiae tim23-1 growth, BacTiter-Glo luminescence, 24 h;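 active = growth inhibition of the mutant yeast at or above 50%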;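 also: temperature-sensitive mutant grown at 25 °C; plate controls were DMSO-treated mutant yeast for no effect and medium wells lacking yeast for full effect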
SKKanGAS inh: blocks kanamycin growth of S. pyogenes SKKanGAS strain; inhibition, % at 7.5 µM; 1.3% of 300,000 active; BacTiter-Glo, 6 h;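 active = mean replicate score, as percent of positive control median, at least 50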;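 also: strain carries kanamycin resistance gene driven by streptokinase promoter and grows in 40 µg/ml kanamycin; loss of luminescence reflects streptokinase promoter inhibition or plain growth inhibition; 0% = median of DMSO wells and 100% = positive control at its reference dose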
PfHsp90 yeast 2: reduces growth (ATP signal) of yeast expressing P. falciparum Hsp90; S. cerevisiae expressing PfHsp90, BacTiter-Glo ATP, 48 h; yeast lacking PDR1 and PDR3 efflux regulators; inhibition, % at 9.4 µM; 0.32% of 310,000 active;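 active = every replicate shows inhibition above about 80%, whatever the replicate mean, limit read from the data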;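 also: 0% = DMSO neutral controls and 100% = 20 µM radicicol positive controls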
tim10-1 conf: tim10-1 yeast growth inhibition, confirmed; shares compounds with tim10-1 inh; S. cerevisiae tim10-1 ts strain growth, BacTiter-Glo, 24 h; inhibition, % at 20 µM; 56% of 7,400 active; AID 463213;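 active = inhibition of yeast growth at or above a set limit in either of two repeat tests at 20 µM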;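 also: tim10-1 mutant grown at permissive 25 °C to find synthetic lethal compounds; 0% = DMSO yeast wells and 100% = medium wells without yeast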
* hit, by the source's call; / = no result given.

SMILES	tim10-1 inh	TIM10 inh	NALP3 yeast inh	tim23-1 inh	SKKanGAS inh	PfHsp90 yeast 2	tim10-1 conf
Cc1cccc(NC(=O)COC(=O)c2ccc([N+](=O)[O-])o2)c1C	-59.8	-118.4	2.6	-45.4	2.9	41.3	/
Cc1noc(C)c1S(=O)(=O)NCc1cccc(Cl)c1	17.1	-1.6	0.4	10.3	/	19.4	/
Cc1ccc(S(=O)(=O)Nc2ccc(N=Nc3ccc(O)cc3)cc2)cc1	40.3*	33.8	42.1	37.5	13.4	-27.7	47.2*
Cn1c(=O)c2c(O)c([N+](=O)[O-])c(=O)n(C)c2n(C)c1=O	15.7	-1.7	2.1	1.0	-5.4	-11.9	/
CCCC(=O)Oc1ccc(-c2nccc(C(OC)OC)n2)cc1	4.7	6.5	1.1	11.0	-8.1	-14.4	/
CC(=O)Nc1ccc(S(=O)(=O)Nc2ccc(S(=O)(=O)Nc3nccs3)cc2)cc1	-26.4	9.2	16.1	4.6	1.1	22.9	/
Cc1nonc1CN(C)C(=O)CC1C(=O)NCCN1Cc1cccc(C(F)(F)F)c1 (configuration not stated)	-2.7	13.2	7.4	-1.2	-7.4	-1.2	/
O=c1c2c(nc3n1CCCCC3)-c1ccccc1CC21CCCC1	36.2	15.7	-4.2	36.3	33.9	-0.3	/
COc1ccc(N2CCN(c3oc(Cc4ccccc4)nc3C#N)CC2)cc1	40.3*	12.2	15.0	36.8	-1.4	/	25.5
Cc1ccc2c(c1)N(CC(=O)N1CCCC1)C(=O)CO2	0.1	-1.9	1.6	-6.3	-4.1	-15.2	/
N/C(Cc1cccs1)=N\OC(=O)COc1ccc(Cl)cc1Cl	48.6*	25.9	25.8	44.0	14.6	8.5	51.8*
CCN(C(=O)C1CC1)C1CCS(=O)(=O)C1 (configuration not stated)	-16.7	-1.0	-1.6	1.0	14.9	0.8	/
CC12CCC(C(=O)NC(c3ccccc3)c3ccccc3)(OC1=O)C2(C)C (configuration not stated)	42.0*	21.3	-1.2	38.7	-0.9	/	29.5
COC(=O)c1sc(NC(=O)C(C)c2ccccc2)nc1C (configuration not stated)	38.9	16.7	-6.7	38.9	4.4	7.4	/
COc1ccc(N2CCC(CNC(=O)Nc3cccc(OC)c3)C2)cc1 (configuration not stated)	45.8*	21.9	19.1	9.5	7.1	/	39.8*
Cc1ccc(C(=O)NNC(=O)c2ccco2)cc1	3.7	1.5	-8.6	-4.5	2.8	-5.5	/
Cc1ccc(C(C)(O)CS(=O)(=O)Cc2ccccc2)cc1 (configuration not stated)	2.1	2.3	3.4	8.6	5.2	0.9	/
Cc1cc(Nc2nc(Cl)c(Cl)cc2Cl)n(-c2ccccc2)n1	45.1*	28.9	15.9	45.1	-5.4	-12.8	34.3*
Cc1onc(-c2ccccc2)c1C(=O)Nc1sc2c(c1C#N)CCC2	40.8*	27.8	18.5	33.3	6.7	-12.5	41.6*
Cc1ccc(NC(=O)c2cnn(-c3ccccc3)c2C)cc1	-11.2	-12.7	27.7	10.5	-5.8	2.7	/
Oc1ccc(Nc2ncnc3scc(-c4ccccc4)c23)cc1	17.4	0.4	-10.1	9.5	-0.1	-9.0	/
COc1ccc(S(=O)(=O)n2nc(OC(=O)c3cccs3)cc2NC(=O)c2cccs2)cc1	44.9*	-4.9	17.6	8.4	-3.3	-28.9	29.5*
Cc1cc(=O)oc2cc(OCc3ccc(C(=O)N4CCN(c5ccccc5)CC4)cc3)ccc12	43.2*	7.4	22.8	18.2	24.0	22.2	13.4
O=C(c1ccco1)N1CCCC(c2nc3c(nnn3Cc3cccc(Cl)c3)c(=O)[nH]2)C1 (configuration not stated)	52.7*	-0.1	17.1	-0.7	3.6	-23.4	-3.0
CC1(NC(=O)CCNC(=O)c2ccc(C(C)(C)C)cc2)CCS(=O)(=O)C1 (configuration not stated)	13.5	1.1	8.7	15.2	/	5.1	/
O=[N+]([O-])c1cccc(-c2nnc(-c3ccccc3)o2)c1	17.5	23.0	23.5	-8.9	4.3	-4.7	/
CN(c1ccccc1)S(=O)(=O)c1ccc(C(=O)Nc2nnc(C3CC3)o2)cc1	24.7	1.1	-1.7	9.5	9.6	-2.7	/
CCOc1cccc2cc(-c3nnc(NCc4ccco4)s3)c(=O)oc12	40.4*	23.2	2.0	22.7	-3.9	-14.9	20.9
Cc1nn(CC(C)C)c(Cl)c1C(=O)N(C)CC(=O)Nc1c(Cl)cccc1Cl	13.2	7.8	4.2	8.8	-0.5	-2.6	/

Bioassay records (PubChem BioAssay)
